Only a selection was taken, and hits are over-represented in it overall.
Artemis inh: Artemis endonuclease inhibitors, primary screen, biochemical, fluorescence intensity, FAM/BHQ-1 hairpin substrate | Protein artemis (Homo sapiens), Q96SD1 | recombinant Artemis, quenched FAM hairpin cleavage fluorescence | inhibition, % at 10 µM | actives 0.78% (n = 30,000) | AID 686954, 2013;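 active = at 10 µM dose, at least 30% inhibition, measured as corrected fluorescence normalized to stimulator and neutral control wells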
Target sequence (Q96SD1 whole entry, looked up): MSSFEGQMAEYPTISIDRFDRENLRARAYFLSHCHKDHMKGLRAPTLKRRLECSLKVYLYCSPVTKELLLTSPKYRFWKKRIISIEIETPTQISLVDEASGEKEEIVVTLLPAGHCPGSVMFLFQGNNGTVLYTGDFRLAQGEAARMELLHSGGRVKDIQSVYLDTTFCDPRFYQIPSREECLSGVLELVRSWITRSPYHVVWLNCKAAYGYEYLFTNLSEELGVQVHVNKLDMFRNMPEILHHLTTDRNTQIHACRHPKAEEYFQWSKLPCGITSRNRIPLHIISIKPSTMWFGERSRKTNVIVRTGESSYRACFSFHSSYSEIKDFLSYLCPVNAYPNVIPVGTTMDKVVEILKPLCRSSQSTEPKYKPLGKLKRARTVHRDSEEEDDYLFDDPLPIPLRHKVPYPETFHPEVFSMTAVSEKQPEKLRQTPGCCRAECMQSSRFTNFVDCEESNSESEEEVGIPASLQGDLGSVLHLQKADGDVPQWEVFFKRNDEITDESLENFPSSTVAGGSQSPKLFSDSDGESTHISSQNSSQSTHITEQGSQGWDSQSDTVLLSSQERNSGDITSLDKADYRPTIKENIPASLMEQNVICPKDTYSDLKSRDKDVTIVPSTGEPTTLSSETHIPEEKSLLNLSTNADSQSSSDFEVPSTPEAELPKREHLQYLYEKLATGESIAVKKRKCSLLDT
The depositor's hits bear a star.

SMILES	Artemis inh
O=C(COC(=O)c1ccccc1Nc1ccc(SC(F)F)cc1)NCc1ccco1	-16
O=C(O)c1cc(-c2ccco2)nc2ccc(Br)cc12	42*
CCCc1nnc(N2C(=O)c3cccc4cccc(c34)C2=O)s1	5
CCOC(=O)N1CCN(c2nc3ccccc3nc2C(C#N)S(=O)(=O)c2ccc(C)cc2)CC1 (stereo unspecified)	33*
CCOC(=O)C(C)n1cnc2c(cnn2-c2ccc(Cl)cc2)c1=O (stereo unspecified)	-6
Cc1cc(C)c2cc(CN(Cc3ccc4c(c3)OCO4)Cc3nnnn3Cc3ccco3)c(=O)[nH]c2c1	40*
COc1cccc(CNc2cc(CSc3ccc(Cl)cc3)nc(C)n2)c1	-4
Cc1nc(C)c(C(=O)C2=C(O)C(=O)N(CCCn3ccnc3)C2c2ccc(Cl)cc2)s1 (stereo unspecified)	2
O=C(Cn1cnc2c(cnn2-c2ccc(F)cc2)c1=O)NCC1CCCO1 (stereo unspecified)	33*
O=C(c1ccco1)N1CCN(C(=O)c2cc(-c3ccncc3)nc3ccc(Br)cc23)CC1	11
Cc1c(Cl)c([N+](=O)[O-])nn1Cc1ccc(C(=O)N/N=C\c2cccc(Br)c2)o1	14
COC(=O)C(Cc1ccc(OC(=O)c2ccc(C)cc2)cc1)N1Cc2ccccc2C1=O (stereo unspecified)	7
O=C1c2ccccc2C(=O)N1CSc1nnc2c3ccccc3n(CCc3ccccc3)c2n1	7
O=c1c2ccccc2nc(SCc2cn3ccsc3n2)n1-c1ccc(F)cc1	13
COCCCn1c(C)nc2c(c1=O)c1nc3ccccc3nc1n2CCc1ccccc1	19
CCOC(=O)C1=C(O)/C(=C/c2ccc(-c3ccccc3C(=O)O)o2)SC1=Nc1ccc(OC)cc1	30*
Cc1cc(-c2csc(N)n2)c(C)n1C	32*
O=C(N/N=C\c1ccc(COc2ccc([N+](=O)[O-])cc2)o1)c1ccc(Cl)cc1	12
Cc1ccc(S(=O)(=O)N2CCSC2c2ccco2)cc1 (stereo unspecified)	2
CCCCCCn1cnc2c(c1=O)c1nc3ccccc3nc1n2Cc1cccs1	0
CC(Sc1nnc(CNc2cccc3ccccc23)n1-c1ccccc1)C(=O)N/N=C/c1ccco1 (stereo unspecified)	12
Cc1oc2c(c1C(=O)c1ccccc1)C(=O)C(=O)c1ccccc1-2	59*
Cn1cc(C(=O)c2ccc(Cl)cc2)cc1-c1nc2ccccc2n1C	11
O=C(Oc1ccccc1)c1c(Cl)cccc1P(=O)(O)O	9
Cc1ccnc2nc(C(=O)NCCc3ccc(F)cc3)nn12	4
SMILES	Artemis inh
CCCCCCn1c(N2CCN(c3ccccc3)CC2)nc2c1c(=O)[nH]c(=O)n2C	11
O=C(CN1C(=O)c2cccc3cccc1c23)Nc1cccnc1	1
Cc1ccc(S(=O)(=O)N2CCOCC2)cc1C(=O)NCc1cn2ccsc2n1	-1
O=c1c(-c2cccc3ccccc23)[n+]([O-])c2ccccc2n1O	8
NC1=NS(=O)(=O)NC1c1cccc(Cl)c1 (stereo unspecified)	-5
O=C(Nc1ccccc1)Nc1ccc(S(=O)(=O)N2CCCCC2)cc1	3
O=C(NCC1CCCO1)c1cc(-c2ccco2)nc2ccccc12 (stereo unspecified)	0
Cc1ccc(OCCOCCn2ccnc2)c(Br)c1	-10
CC(CC1C(C#N)=C(N)SC(N)=C1C#N)c1ccccc1 (stereo unspecified)	2
O=C(NCCS(=O)CCNC(=O)C(F)(F)F)C(F)(F)F	-6
C=CCOc1nc2c(c(=O)n(C)c(=O)n2C)n1Cc1c(Cl)cccc1Cl	3
CC(C)C(C)(C#N)NC(=O)CSc1nnc(C(F)(F)F)n1C (stereo unspecified)	-3
CCOc1c(OC(C)=O)ccc(/C=C2\N=C(SCC)SC2=O)c1[N+](=O)[O-]	30*
CCCCCC(=O)N1CC2(C)CN(C(=O)CCCCC)CC(C)(C1)C2=O	-12
CCC(CC)C(=O)NC12CC3CC(CC(C3)C1)C2	-1
Cc1oc2c(c1C(=O)c1ccc(Cl)cc1)C(=O)C(=O)c1ccccc1-2	50*
CCc1nc(C)c(C#N)c2cc(OC)c(OC)cc12	4
CCCSc1nc2sc3c(c2c(=O)[nH]1)CCN(Cc1ccccc1)C3	21
O=C(Nc1cccc(C(F)(F)F)c1)c1ccc2nc(-c3ccco3)c(-c3ccco3)nc2c1	42*
O=C1/C(=C\c2ccco2)SC(=S)N1Cc1ccccc1	16
COc1ccc(CCN2C(=O)C3C4CC(C5C(C(=O)N/N=C\c6ccc(Cl)cc6)=NOC45)C3C2=O)cc1OC (stereo unspecified)	-1
O=C(c1ccc2c3c(cccc13)C(=O)N(O)C2=O)N1CCCCC1	47*
Cc1nnc(SCC(=O)N(Cc2ccccc2)C(C)C)n1-c1ccccc1	-2
CCC(c1nnnn1Cc1ccco1)N(CCc1ccccc1)Cc1cc2cc(C)ccc2[nH]c1=O (stereo unspecified)	14
Nc1ccc(-c2ccc(N)cc2C(F)(F)F)c(C(F)(F)F)c1	1
SMILES	Artemis inh
COc1ccc(C2=Nc3ccccc3OC2)cc1	7
O=C(CSc1ncnc2c1nnn2-c1ccc(F)cc1)NCC1CCCO1 (stereo unspecified)	0
Brc1ccc(-c2cn3nc4c(nc3n2)CCCC4)cc1	31*
C=CCNC(=S)NNC(=O)C(CCCC)CC(C)(C)O (stereo unspecified)	-6
Cc1ccc2nc(-c3ccccc3Cl)cc(C(=O)Nc3cc(C)on3)c2c1	2
Cc1cc(OCC(=O)Nc2ccc(N3CCCC3)cc2)cc(C)c1Cl	66*
COc1cccc(/C=N/NC(=O)c2ccc(-c3ccccc3)cc2)c1O	13
COc1cc(/C=N\NC(=O)Cn2nnc3ccccc32)cc(OC)c1OC	4
CC(C)Cn1c2c(c(O)c(C(=O)Nc3ncccc3O)c1=O)CCCC2	30*
O=C(c1ccccc1-c1nc2ccccc2[nH]1)N1CCCCC1	0
C=CCN1CCN(c2ccncc2S(=O)(=O)N2CCOCC2)CC1	-4
Cc1ccc(N=Nc2c(=O)[nH]n3c(=O)cc(C)[nH]c23)cc1	12
CCOC(=O)C1CCCN(c2cc(C)nc3cc(-c4ccc(Cl)cc4)nn23)C1 (stereo unspecified)	1
CCOC(=O)CSC1=C(C#N)C(C)C2=C(CCCC2=O)N1 (stereo unspecified)	-4
CCOC(=O)N1CCN(CC(=O)Nc2ccc(Oc3ccccc3)cc2)CC1	14
CCCc1cc2c(cc1NC(=O)c1ccc(Br)cc1)OCO2	4
Cc1ccc(S(=O)(=O)N(C)CC(=O)Nc2ccncc2)cc1	-5
CCOC(=O)C1=C(O)CSC1=Nc1ccccc1	-2
O=C(O)c1ccccc1C(=O)c1cccs1	-3
CC1=NOC(=O)/C1=C\c1ccc(-c2cccc(Cl)c2)o1	28
N#Cc1c(NCCN)nc(NCc2ccccc2)c2c1CCN(Cc1ccccc1)C2	58*
Cc1ccnc(NC(=O)CCC(=O)N(CC(=O)NC2CCCCC2)CC2CCCO2)c1 (stereo unspecified)	-2
Cn1nc(C(=O)Nc2cccc(C(F)(F)F)c2)ccc1=O	3
CCCCOc1cccc(C(=O)Nc2ccc(N3CCN(CC)CC3)cc2)c1	5
CCn1c(SCC(=O)Nc2nc(C)c(C(=O)OC)s2)nnc1C(C)C	2
CCO/C(C)=N/n1c2nc3ccccc3nc2c2c(=O)n(C3CCCC3)c(C)nc21	3
COc1ccc(O)c(/C=N/NC(=O)CSc2nnc(C)n2-c2ccccc2)c1	0
Cc1cccc(N2CCN(C(=O)Cc3c(C(=O)O)[nH]c4ccc(Cl)cc34)CC2)c1C	13
